These results are taken from PubChem BioAssay (NCATS).

The nature of assay [1]: Stat Signaling Pathway (AID 446; active means well fitted curve in either direction with a large enough effect, not every such curve was filed as active;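 further: ME-180 cervical cancer cells given 40 pM IL-6 alongside compound; SIE-controlled beta-lactamase reporter measured as 460/530 nm FRET emission ratio; on the % scale 0 is the no-effect control and ±100 the full control effect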). To be noted: ME-180 (cervical carcinoma) SIE beta-lactamase reporter, IL-6 stimulated, 5 h; at 38 µM (top of the series) unless noted. In short, it runs like this:
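ME-180 cells carrying a SIE-driven beta-lactamase reporter are stimulated with 40 pM IL-6 for 5 h at 37C in the presence of compound. The 460/530 nm FRET substrate ratio is read after 2.5 h at RT. Data are normalised to 300 pM IL-6 and to 125 nM JAK inhibitor controls.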

In assay [2] the target is Glucocorticoid receptor (Homo sapiens) (UniProt P04150). Put plainly: GR-EFC Redistribution (AID 451). Further: potency means the concentration at half of the fitted maximal effect. To be noted: CHO-K1 GR-EFC translocation, beta-gal luminescence, 2 h. In short, it runs like this: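 CHO-K1 cells stably expressing nuclear-localized β-gal enzyme acceptor and GR fused C-terminally to the enzyme donor fragment; ligand-driven nuclear translocation restores β-gal by complementation. Compounds titrated up to 46 uM final, 2 h at 37 °C; luminescence read.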
Sequence of Glucocorticoid receptor (Homo sapiens) (P04150 whole entry, looked up, the tested form may be a part): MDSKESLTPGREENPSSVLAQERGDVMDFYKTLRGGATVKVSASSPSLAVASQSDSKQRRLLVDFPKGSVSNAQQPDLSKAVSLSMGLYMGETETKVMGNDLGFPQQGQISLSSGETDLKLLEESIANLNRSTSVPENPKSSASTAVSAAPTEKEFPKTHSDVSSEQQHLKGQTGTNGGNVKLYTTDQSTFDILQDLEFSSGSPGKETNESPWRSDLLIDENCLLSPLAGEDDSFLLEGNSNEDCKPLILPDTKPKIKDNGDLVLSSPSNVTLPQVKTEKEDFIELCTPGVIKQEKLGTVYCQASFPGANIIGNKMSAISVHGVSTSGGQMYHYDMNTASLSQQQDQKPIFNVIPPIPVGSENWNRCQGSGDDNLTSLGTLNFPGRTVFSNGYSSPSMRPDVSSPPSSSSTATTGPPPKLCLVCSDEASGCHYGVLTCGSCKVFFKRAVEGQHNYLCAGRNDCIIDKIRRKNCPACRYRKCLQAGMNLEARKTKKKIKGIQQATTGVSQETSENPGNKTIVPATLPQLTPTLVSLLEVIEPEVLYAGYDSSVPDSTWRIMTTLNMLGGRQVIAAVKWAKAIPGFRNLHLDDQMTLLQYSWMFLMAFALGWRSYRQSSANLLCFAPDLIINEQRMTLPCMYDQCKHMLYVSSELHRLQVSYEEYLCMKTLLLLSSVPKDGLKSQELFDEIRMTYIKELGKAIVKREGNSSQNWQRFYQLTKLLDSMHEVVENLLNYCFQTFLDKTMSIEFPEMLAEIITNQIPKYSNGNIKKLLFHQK

For assay [3], the target named is Mitogen-activated protein kinase 10 (Mus musculus) (UniProt Q61831). Put plainly: JNK3 AlphaScreen Assay (AID 530; active means well fitted curve in either direction with a large enough effect, not every such curve was filed as active;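 further: kinase came from lysate of stimulated human HepG2 cells; signal reports phosphorylation of biotinylated GST-cJun 1-79 at Ser73 with 10 µM ATP; on the % scale 0 is the no-effect control and ±100 the full control effect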). As to conditions: JNK3 lysate, c-Jun phosphorylation; series mostly up to 57.1 µM. In short, it runs like this:
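JNK3 came from HepG2 lysates pre-activated with IL-1beta and TNF-alpha and phosphorylated biotinylated GST-cJun (1-79) at 10 uM ATP, pH 7.6, room temperature. Compounds were titrated. AlphaScreen signal used anti-phospho-cJun (Ser73) antibody.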
For orientation: Alpha assays give light when donor and acceptor beads are brought close together.

Assay [4] addresses Glucocorticoid receptor (Homo sapiens) (UniProt P04150). Description: GR-GFP Redistribution (AID 450;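 active means compounds whose dose series gives a full or clear partial fitted curve of increased nuclear translocation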; further: potency means the concentration at half of the fitted maximal effect). To be noted: U2OS GR-GFP nuclear translocation, laser cytometry, 2 h.

Values without a mark were called inactive. Inconclusive results are not listed. The source made the active and inactive calls. Unless noted, the call rests on the fitted dose curve. Residues, ends and D or L forms follow the SMILES beside them. *: point of attachment. Cbz = O=C(OCc1ccccc1)*

Turning to `S=C(S)N1CCCC1`, the activity, negative = inhibition in assay [1] was 7.91%. Also, the Potency in assay [2] is greater than 46 µM. In addition, the call in assay [3] was inactive.
With `Cc1cc2c(cc1Cl)N(C(=O)Nc1ccnc3ccccc13)CC2`, the Potency in assay [2] is greater than 46 µM. The molecule was called inactive in assay [3].
Regarding `NCCNS(=O)(=O)c1cccc2c(Cl)cccc12`, the Potency in assay [4] and in assay [2] was greater than 46 µM throughout. The call in assay [3] was inactive.
Regarding `CC(C)[C@H](NC(=O)OCc1ccccc1)C(=O)N[C@H](C=O)Cc1ccccc1` (Cbz-Val-Phe-aldehyde), the Potency in assay [4] and in assay [2] was greater than 46 µM in each case. Further, the call in assay [3] was inactive.
As to `O=C(O)Cc1c[nH]c2ccc(O)cc12`, the Potency in assay [4] and in assay [2] was greater than 46 µM in each case. The molecule was called inactive in assay [3].
As for `COc1ccc2c(c1)c(CC(=O)O)c(C)n2Cc1ccc(Cl)cc1`, the Potency in assay [2] is greater than 46 µM.
As to `CCCC(=O)NCCc1c2n(c3ccc(OC)cc13)CCCc1ccccc1-2`, the Potency in assay [2] is greater than 46 µM. Further, the outcome in assay [3] was inactive.
On to `NC1(C(=O)O)CC1`, for which, in assay [2], the Potency was greater than 46 µM. The call in assay [3] was inactive.
Regarding `CN1CCc2cc(Cl)c(O)cc2[C@@H](c2ccccc2)C1`, the Potency in assay [4] and in assay [2] was greater than 46 µM throughout. Moreover, the outcome in assay [3] was inactive.
On to `CC[C@H](NC(=O)c1c(C)c(-c2ccccc2)nc2ccccc12)c1ccccc1`, for which the Potency in assay [2] was greater than 46 µM.
Regarding `CN1CCN(c2nc3cc(C(F)(F)F)ccc3n3cccc23)CC1`, the Potency in assay [4] and in assay [2] was greater than 46 µM throughout. The molecule was classed as inactive in assay [3].
For the molecule `CCCn1c(=O)c(C)cn2nc(N)nc12`, the Potency in assay [4] and in assay [2] was greater than 46 µM each time. Besides, the call in assay [3] was inactive.
On to `O=C(O)C1=CCCNC1`, for which the Potency in assay [2] is greater than 46 µM. The molecule was called inactive in assay [3].
Turning to `C/C(=C\c1ccc(C(=O)O)cc1)c1ccc2c(c1)C(C)(C)CCC2(C)C`, the Potency in assay [2] was greater than 46 µM. Also, the call in assay [3] was inactive.
In the case of `C=C1C(=O)O[C@@H]2[C@H]3O[C@]3(C)CCC=C(C)CC[C@@H]12`, the Potency in assay [2] is greater than 46 µM. The outcome in assay [3] was inactive.
In the case of `N=C(N)SCCc1cnc[nH]1`, the Potency in assay [4] and in assay [2] was greater than 46 µM in each case. Further, the call in assay [3] was inactive.
`CCN(CC)CCCCCCCCOC(=O)c1cc(OC)c(OC)c(OC)c1`: the Potency in assay [4] and in assay [2] was greater than 46 µM in each case. Also, the molecule was classed as inactive in assay [3].
Regarding `CC(=O)NNC(=O)N1Cc2ccccc2Oc2ccc(Cl)cc21`, the Potency in assay [4] and in assay [2] was greater than 46 µM throughout. The molecule was classed as inactive in assay [3].
Consider `COc1cc(/C=C(\C#N)C(=O)c2ccc(O)c(O)c2)cc(I)c1O`, for which the Potency in assay [2] is greater than 46 µM.
Turning to `N[C@@H](CS(=O)O)C(=O)O`, the Potency in assay [2] was greater than 46 µM. Moreover, the molecule was classed as inactive in assay [3].
Take `NC(=Nc1ccccc1)NC(=O)c1nc(Cl)c(N)nc1N`: the Potency in assay [4] and in assay [2] was greater than 46 µM throughout. In addition, in assay [3], the molecule was called inactive.
Turning to `C[C@](Cc1ccc(O)c(O)c1)(NN)C(=O)O`, the Potency in assay [2] was greater than 46 µM.
For the molecule `O=C(OCCN1CCOCC1)C1(c2ccccc2)CCCCC1`, the Potency in assay [4] and in assay [2] was greater than 46 µM throughout. Moreover, the molecule was classed as inactive in assay [3].
In the case of `CN(C)CCCc1cc(C(=O)Nc2ccc(-c3ccncc3)cc2)ccc1O`, the Potency in assay [4] and in assay [2] was greater than 46 µM throughout. Moreover, the result in assay [3] was inactive.
For `N[C@H](C(=O)O)[C@H](O)C(=O)O`, the Potency in assay [2] is greater than 46 µM. The outcome in assay [3] was inactive.
`CCCCCCCCCCC/C=C\C(C)(C)/C=C\CCCC(=O)O`: the Potency in assay [4] and in assay [2] was greater than 46 µM in each case. Moreover, the outcome in assay [3] was inactive.
Turning to `CCCCCC[C@@H]([C@@H](C)O)n1cnc2c(N)ncnc21`, in assay [2], the Potency was greater than 46 µM. Further, the molecule was classed as inactive in assay [3].
In the case of `COC(=O)[C@H](NC(=O)c1cc(-c2ccccc2)nc2ccccc12)c1ccccc1`, the Potency in assay [2] was greater than 46 µM.
For the molecule `OC1(c2ccc(Cl)cc2)CCN(Cc2c[nH]c3ccccc23)CC1`, the Potency in assay [4] and in assay [2] was greater than 46 µM in each case. In addition, the call in assay [3] was inactive.
Consider `O=c1[nH]c(=O)c2nc3ccccc3nc2[nH]1`, for which the Potency in assay [4] and in assay [2] was greater than 46 µM each time. The molecule was classed as inactive in assay [3].
On to `CC1CCN(CC[C@H]2CCCN2S(=O)(=O)c2cccc(O)c2)CC1`, for which the Potency in assay [4] and in assay [2] was greater than 46 µM in each case. Besides, the molecule was classed as inactive in assay [3].
For the molecule `COc1cc(CC(=O)O)ccc1O`, the Potency in assay [2] was greater than 46 µM.
For `CCCCCCCCCCCCCCC[C@H](O)[C@H](N)CO`, the Potency in assay [4] and in assay [2] was greater than 46 µM in each case. The call in assay [3] was inactive.
As to `O=[N+]([O-])c1cccc2c(Br)[nH]nc12`, in assay [2], the Potency is greater than 46 µM.
